Bioassay records deposited in PubChem by National Center for Advancing Translational Sciences (NCATS).
VDR inhibitor: Inhibitors of the vitamin D receptor (VDR): qHTS; Potency, µM, for inactives: max response, negative = inhibition, most hits filed as inhibitors; 0.93% of 400,000 active; VDR-SRC2-3 peptide fluorescence polarization, 2 h; AID 504847, 2011
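Fluorescence polarization assay of small-molecule disruption of VDR binding to coregulator peptide SRC2-3. Compounds and controls pin-transferred, then read after 2 h incubation at ambient room temperature.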
DT40 TDP1 no CPT: qHTS for Inhibitors of human tyrosyl-DNA phosphodiesterase 1 (TDP1): qHTS in cells in absence of CPT; Potency, µM (titrated, usually from 46.2 µM), for the others: top-dose activity change, negative = growth inhibition, actives largely listed as inhibitors; 15% of 420,000 active; DT40 Tdp1-/- hTDP1 cells, no CPT, ATP luminescence, 48 h; also: nearly all actives have a fitted effect of over 55% in size
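Readout: luminescence from CellTiter-Glo after 30 min in the dark at RT. Cells: DT40 Tdp1-/- with stable hTDP1, 400/well. Exposure: compounds alone, ≥48 hr, 37 °C.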
KAT2A inh: qHTS Assay for Inhibitors of GCN5L2. Histone acetyltransferase KAT2A (Homo sapiens), Q92830. GCN5L2 HAT assay, ThioGlo1 CoA-SH fluorescence. Potency, µM (top dose mostly 58.9 µM), without a hit: top-dose activity change, negative = inhibition, hits mostly inhibitors. 0.21% of 390,000 active. AID 504327, 2011
Target sequence (Q92830 whole entry, looked up): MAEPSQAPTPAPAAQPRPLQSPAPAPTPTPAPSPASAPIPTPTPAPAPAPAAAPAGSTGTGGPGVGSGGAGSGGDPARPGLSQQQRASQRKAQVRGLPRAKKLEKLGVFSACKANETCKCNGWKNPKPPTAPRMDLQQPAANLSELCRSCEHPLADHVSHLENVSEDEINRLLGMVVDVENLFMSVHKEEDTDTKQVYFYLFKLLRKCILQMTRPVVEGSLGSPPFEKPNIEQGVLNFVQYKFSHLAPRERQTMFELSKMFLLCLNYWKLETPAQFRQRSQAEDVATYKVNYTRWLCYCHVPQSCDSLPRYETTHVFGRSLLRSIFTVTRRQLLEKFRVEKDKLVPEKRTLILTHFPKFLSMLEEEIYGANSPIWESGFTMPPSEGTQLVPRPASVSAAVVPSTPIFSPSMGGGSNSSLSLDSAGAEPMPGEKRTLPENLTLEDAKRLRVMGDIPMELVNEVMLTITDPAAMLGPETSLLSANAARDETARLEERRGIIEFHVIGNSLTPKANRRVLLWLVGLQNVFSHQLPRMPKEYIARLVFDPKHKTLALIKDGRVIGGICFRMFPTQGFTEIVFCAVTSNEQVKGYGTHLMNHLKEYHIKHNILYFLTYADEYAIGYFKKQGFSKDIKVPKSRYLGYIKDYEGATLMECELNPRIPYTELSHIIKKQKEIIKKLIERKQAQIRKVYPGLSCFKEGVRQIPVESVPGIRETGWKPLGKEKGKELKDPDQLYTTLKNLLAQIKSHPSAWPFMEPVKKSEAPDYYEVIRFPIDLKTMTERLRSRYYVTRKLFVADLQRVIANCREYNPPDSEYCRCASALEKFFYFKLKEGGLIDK
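ThioGlo1-coupled HAT assay: 20nM GCN5L2, 70uM acetyl-CoA, 75uM H3(1-25) peptide, pH 7.5. Fluorescence read at 340/540nm at start and after 20 min at room temperature.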
TDP1 inh: qHTS Assay for Inhibitors of Tyrosyl-DNA Phosphodiesterase (TDP1); Tyrosyl-DNA phosphodiesterase 1 (Homo sapiens), Q9NUW8; recombinant TDP1, AlphaScreen DNA substrate cleavage; Potency, µM (highest dose often 130 µM), for the others: at the top dose activity change, negative = inhibition, hits mostly inhibitors; 0.28% of 350,000 active; AID 485290, 2010; also: nearly all actives have a fitted effect of over 40% in size
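Compounds were preincubated with Tdp1 (1 nM final) for 15 min at room temperature before substrate (15 nM final) started a 5 min reaction; beads (10 ug/ml final) were then added for 10 min before AlphaScreen detection.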
PLK1 PBD block: qHTS for Inhibitors of PLK1-PDB (polo-like kinase 1 - polo-box domain): Primary Screen. 2.8% of 360,000 active. Plk1 PBD binding of FITC phosphopeptide, fluorescence polarization. Potency, µM, inactives show max response, negative = inhibition, usual class: inhibitors; also: series mostly up to about 57 µM; nearly all actives have a fitted effect of over 65% in size
DT40 TDP1 CPT: qHTS for Inhibitors of human tyrosyl-DNA phosphodiesterase 1 (TDP1): qHTS in cells in presence of CPT. chicken DT40 Tdp1-/-;hTDP1 cells + 20 nM CPT, ATP luminescence, 48 h. Potency, µM (series often up to 46.2 µM), without a hit: at the top dose activity change, negative = growth inhibition, most hits filed as inhibitors. 12% of 420,000 active. AID 686979, 2013; also: nearly all actives have a fitted effect of over 55% in size
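Chicken DT40 Tdp1-/- cells complemented with human TDP1, 400 cells/well, exposed to compounds plus 20 nM camptothecin for at least 48 h at 37 C; viability read as ATP content by CellTiter-Glo luminescence.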
Numbers without * were called inactive; ? = inconclusive; . = no result given; [ ] = another dose, or the depositor's remark. An excerpt weighted towards active compounds, which were near 18% of everything screened. Calls follow the shape of the dose curve; as a rule, active = well fitted curve in the direction sought with a large enough effect; inconclusive = small, poorly fitted or top-dose-only effect, or another doubt; inactive = no such curve, though single readings can be large; an effect the other way counts as inactive or inconclusive. % is scaled to controls: 0 for no effect and ±100 for the full control effect; potency is read from the fitted curve at half-maximal effect.

SMILES	VDR inhibitor	DT40 TDP1 no CPT	KAT2A inh	TDP1 inh	PLK1 PBD block	DT40 TDP1 CPT
CCOC(=O)c1cccc(C2=C(CNC(=O)c3nccs3)[C@H]3CC[C@@H](C2)N3Cc2ccccc2)c1	.	23.1µM*	.	.	-10.5%	14.6µM*
O=C(Cn1c(=O)oc2cc(S(=O)(=O)N3CCCCCC3)ccc21)NCc1ccccc1Cl	2.0%	7.31µM*	-21.1%	1.9%	.	9.2µM*
CC(=NCc1ccco1)c1c(O)n(-c2ccc(Cl)cc2)c(=O)[nH]c1=O	-8.1%	?	-7.1%	2.7%	-3.1%	0.8%
O=C(NCc1ccccc1)c1cccn(Cc2cccc(Cl)c2)c1=O	-24.0%	?	3.3%	.	-5.2%	?
Cc1ccc(CNC(=O)c2ccc(Nc3nc4ccccc4n4nnnc34)cc2)cc1	9.6%	14.6µM*	-4.5%	0.0%	.	?
COc1ccccc1CC(=O)Nc1ccc2c(c1)OC1(CCCC1)O2	13.1%	?	-13.8%	5.9%	-9.9%	?
CCN1C[C@]2(COC)[C@H](O)C[C@H](OC)[C@]34C1C([C@H](OC)[C@H]23)[C@]1(OC(C)=O)C2[C@@H](OC(=O)c3ccccc3)C(O)(C[C@H]24)[C@@H](OC)[C@@H]1O	-0.7%	8.2%[21.1 µM]	-10.8%	4.9%	.	8.9%[21.1 µM]
CCN(CC)C(=O)c1ccc(NC(=O)COc2ccccc2F)cc1	-19.7%	-13.5%	0.0%	1.2%	-8.1%	-7.0%
NC(=O)c1ccc(OCC(O)CN2CC=C(c3ccc(F)cc3)CC2)cc1 (stereo not given)	0.7%	.	?	6.1%[56.1 µM]	.	.
CCCCCCC(=O)N/N=C/c1c(O)n(CCCC)c(=S)[nH]c1=O	2.5%	18.4µM*	-1.2%	7.7%	-10.0%	?
CC(C)(C)c1ccc(O)c(N=Cc2c(O)ccc3ccccc23)c1	14.4%	16.4µM*	1.3%	.	29.5%	25.9µM*
Cc1[nH]ccc2c1[nH]c1cc(=O)ccc12	7.5%	13µM*	?	9.4%[56.1 µM]	1.6%	8.2µM*
O=C(c1cc2cc(Cl)ccc2[nH]1)N1CCC2(CC1)OCCO2	-14.7%	?	-2.6%	3.0%	-10.7%	18.4µM*
CCOC(=O)[C@]12Cc3c(cc(OC)c(OC)c3OC)[C@H]1N(C1CCCCC1)C(=O)c1ccccc12	.	3.66µM*	.	.	9.47µM*	2.91µM*
COc1cc([C@@H]2c3cc4c(c(O)c3C[C@H]3COC(=O)[C@@H]32)OCO4)cc(OC)c1OC	0.8%	0.126µM*	.	-6.6%	.	0.159µM*
CCCCCCn1c(O)c(C=Nc2ccccc2N2CCOCC2)c(=O)[nH]c1=S	-18.9%	14.6µM*	-2.9%	4.1%	13.3%	?
CCCCCSc1cc(OC)c(CCN)cc1OC	-1.7%	2.91µM*	1.2%	11.2%	-5.7%	5.8µM*
CCN1CCN(c2cc(N3CCCC3)c([N+](=O)[O-])cc2F)CC1	-5.1%	29.1µM*	-2.7%	0.0%	-11.1%	?
COC(=O)C1=C(c2ccccc2)C[C@@H]2CC[C@H]1N2C(=O)NCc1cccc2ccccc12	-10.5%	?	.	.	-16.4%	?
CN(C)c1ccc(/C=C2\C(=O)NC(=O)N(Cc3ccc(F)cc3)C2=O)cc1	-13.8%	-1.8%	-4.1%	-2.6%	1.19µM*	-1.0%
CCC(c1nnnn1-c1ccc2c(c1)OCCO2)N1CCC2(CC1)C(=O)NCN2c1ccccc1 (stereo not given)	.	18.4µM*	.	.	-13.4%	18.4µM*
CC(C)(C)c1ccc(O)cc1	.	1.4%	1.7%	4.3%	.	3.8%
C[C@]12CCC3C(CC[C@H]4C[C@@H](O)CC[C@]34C)C1C[C@@H](Br)[C@H]2O (stereo not given in full)	.	.	2.8%	2.1%	.	.
CCC1/C=C/C=CCC(C)C(O)[C@@](C)(O)C(=O)C(C)C(O)C(C)C(=O)C(C)C(O)C(C)C=CC(=O)O[C@H]2C(C)C(CC1)O[C@]1(CCC(C)C(CC(C)O)O1)C2C (stereo not given in full)	-14.1%	0.0058µM*	-16.6%	16.4%[56.1 µM]	.	0.0073µM*
COc1ccccc1CN1CCCC(C(=O)c2ccccc2SC)C1 (stereo not given)	-4.9%	20.6µM*	4.1%	2.4%	-1.5%	13µM*
c1ccc2cc(C3N4CCCN34)ccc2c1 (stereo not given)	9.8%	1.3%	0.0%	-4.9%	-4.7%	25.4%
C=CCN1CCC2(C)c3cc(O)ccc3C[C@H]1[C@H]2C	-0.8%	-15.8%	19.2%[0.501 µM]	8.6%[56.1 µM]	.	1.2%
COc1ccc(OC)c([C@@H](O)[C@H](C)N)c1	.	-15.0%	.	.	.	-26.2%
C[C@H]1C2Cc3ccc(O)cc3[C@]1(C)CCN2CC1CC1	0.0%	.	3.4%	9.6%[56.1 µM]	.	.
COC(=O)C1=C(c2ccc(OCc3ccccc3)cc2)C[C@@H]2CC[C@H]1N2C(=O)NCc1ccc(OC)cc1	.	6.51µM*	.	.	-3.6%	7.31µM*
